Data reported in PubChem BioAssay AID1259415 (National Center for Advancing Translational Sciences (NCATS), 2018).
Out of some 410,000 compounds screened, about 18,000 (4.4%) were called active. About 7% were inconclusive and are not listed. The full list was thinned out, with actives kept by preference. Unmarked numbers belong to inactive results. Cut-off read from the data, not from the text of the source: active = activity change below about -60%; inconclusive = no clear call, values can overlap the other calls; inactive = above about -39%.

experiment: qHTS Assay for inhibitors of the human cytomegalovirus (HCMV); details: HFF cells, HCMV-luciferase reporter, 72 h; at 57.5 µM; active compounds read low
Method in brief: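 Cell-based, HFFs, 1000 cells/well, 16 h 37C; cpds in DMSO + HCMV-luc, MOI 1 PFU/cell; 72 h 37C; OneGlo luminescence after 5 min RT; norm. to buffer vs Salinomycin 10uM.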
% is set by controls: 0 for no effect and ±100 for the full control effect.

SMILES | activity change, negative = inhibition
O=C(/C=C\c1ccc2c(c1)OCO2)NC1(C(=O)Nc2ccc3c(c2)OCCO3)CCCCC1 | -87.5% (active)
CC(C)c1nccn1S(=O)(=O)c1cc([N+](=O)[O-])ccc1Cl | -7.9%
CC1(C)CC(=O)C=C(c2ccc3ncccc3c2)C1 | -83.3% (active)
C=CCNC(=S)NNc1ncnc2sc3c(c12)CC(C)(C)OC3 | -105% (active)
Cc1cccc(N2CCN(C(=O)c3cc4c(=O)oc5ccccc5c4s3)CC2C)c1 (stereo unspecified) | 1.15%
CC(=O)c1ccccc1OCc1ccc(C(=O)c2ccccc2)cc1 | -23.4%
O=S(=O)(NCCc1ccc(Cl)cc1)c1cccs1 | -79.1% (active)
O=C(NCC(c1ccc2c(c1)OCO2)N1CCN(c2ccccc2)CC1)C(=O)Nc1ccccc1F (stereo unspecified) | 9.73%
Fc1cccc(-c2nc3c(N4CCOCC4)nccc3[nH]2)c1 | 6.37%
COc1ccc2[nH]c3nc(SCC(=O)NC4CC4)nnc3c2c1 | 13.8%
Cc1ccc(CN2C(=O)SC(Nc3ccccc3)C2=O)cc1 (stereo unspecified) | 4.93%
Cc1ccc(S(=O)(=O)Nc2ccc3ncccc3c2)cc1 | -97.8% (active)
COc1ccc(C(=O)Nc2ccc(-n3nncc3-c3ccccc3)cc2)cc1OC | -6.64%
COc1ccc(Cl)cc1NC(=O)CCC(=O)c1ccc(C)cc1 | -19.2%
O=C(NCc1ccco1)c1ccc([N+](=O)[O-])cc1Cl | -4.15%
C/C(=N/NS(=O)(=O)c1ccccc1)c1ccc(NC(=O)C(F)(F)F)cc1 | 0.908%
CCOC(=O)c1cc2c(=O)n3ccccc3nc2n(Cc2ccco2)c1=NC(=O)c1ccc(F)cc1 | -0.814%
O=c1c2ccccc2ncn1CCCCOc1ccccc1F | -105% (active)
CCc1ccc(N(CC)C(=O)CCn2cnc3onc(-c4ccc(F)cc4)c3c2=O)cc1 | 4.29%
C=CCN1C=C(C(=O)c2ccccc2)C(=O)CC1 | -25.3%
COc1ccc(-c2nn(CC(=O)Nc3ccccc3F)c3c2cnc2ccc(F)cc23)cc1 | 39.2%
O=C(NCc1ccco1)O[C@H]1CC[C@@]23CCCN2C(=O)CCC[C@H]3[C@H]1Cc1ccccc1 | 13.9%
CCOC(=O)c1c(-c2ccc(OC)cc2)oc2ccc(OCc3ccc(C(=O)OC)cc3)cc12 | -6.67%
CCC(=O)Nc1cccc(C(=O)OCc2cc(=O)n3nc(CC)sc3n2)c1 | -14.2%
CCN(C(=O)CSc1nc(N)cc(=O)[nH]1)C1CCS(=O)(=O)C1 (stereo unspecified) | -1.32%
COc1ccc(C2N=C(N)N=C(N)N2c2ccccc2)cc1OC (stereo unspecified) | 14%
